Test results taken from PubChem BioAssay AID430 (Sanford-Burnham Center for Chemical Genomics, 2006).
Among all 63,000 compounds or so, about 1,100 (1.7%) were called active. Rule as the data show it: active = cytotoxicity above about 50%; inactive = the rest. This excerpt belongs to a sample that is enriched for actives. Results with a measured potency or affinity are listed apart.

Assay: HPDE-C7 pancreatic duct cell viability loss – fluorescence, HTS (AID 430);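 also: cells exposed to compound for 48 hours before viability readout; 0% = vehicle and 100% = reference cytotoxic drug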
Conditions: HPDE-C7 pancreatic duct cells viability, at 10 µM, hits give high values
With `CN1CCCN(C(c2ccccc2)c2ccc(Cl)cc2)CC1` (stereo not drawn) the cytotoxicity was 12.4% (inactive). With `Cc1nc2sc3c(c2c2nnc(SCC(=O)NCc4ccco4)n12)CCCC3` the cytotoxicity was -3.2% (inactive). In the case of `CCOC(=O)c1c(C)[nH]c(C(=O)Cn2c(=O)c3c(ncn3CC)n(Cc3ccccc3)c2=O)c1C`, the cytotoxicity was 4.9% (inactive). With `Cc1ccc(N(CC(=O)NC2CCCCCC2)S(=O)(=O)c2c(C)nn(C)c2C)cc1` the cytotoxicity was 3.4% (inactive). With `O=C(O)C1C2C=CC3(CN(Cc4ccco4)C(=O)C13)O2` (stereo not drawn) the cytotoxicity was -6.3% (inactive). For `COc1cc(/C=C/C2=NC(=O)C(C)(C)O2)ccc1O`, the cytotoxicity was 53.4% (active). In the case of `CCC(=O)N1c2ccccc2NC2=C(C(=O)CC(c3ccco3)C2)C1c1ccco1` (stereo not drawn), the cytotoxicity was -3.7% (inactive). For `CN(C)CCNc1nc(-c2ccco2)c2c(c1C#N)CC(C)(C)OC2`, the cytotoxicity was 2.7% (inactive). With `CC(NC(=O)NCCCn1ccnc1)(C(F)(F)F)C(F)(F)F` the cytotoxicity was 9.8% (inactive). In the case of `CC1CCCN(C(=O)CSc2nnc(-c3cccnc3)n2C2CCCCC2)C1` (stereo not drawn), the cytotoxicity was -23.2% (inactive). With `COc1ccc(-n2nnnc2SCC(=O)NCCc2ccc(OC)c(OC)c2)cc1` the cytotoxicity was -0.4% (inactive). With `Cc1nc2c(C(=O)O)cnn2c(C)c1Cc1ccccc1F` the cytotoxicity was -26.4% (inactive). With `COc1cccc(OC)c1-c1nn2c(-c3ccccc3Cl)nnc2s1` the cytotoxicity was 19.8% (inactive). For `CCN(CC)C(=O)CSC(=Nc1ccccc1F)NC#N`, the cytotoxicity was 3.7% (inactive). In the case of `Cc1cc(C)cc(OCC(=O)Nc2ccc(N3CCN(S(C)(=O)=O)CC3)cc2)c1`, the cytotoxicity was -17.3% (inactive). In the case of `O=C(Nc1ccc2oc(-c3cccnc3)nc2c1)c1cccnc1`, the cytotoxicity was 7.7% (inactive). In the case of `COc1ccc(N2C(=O)CCC(C(=O)c3ccccc3)=C2C)cc1`, the cytotoxicity was -2.2% (inactive). In the case of `Cc1ccc(N=c2oc3cc(O)ccc3cc2C(N)=O)cc1`, the cytotoxicity was 3.9% (inactive). For `c1ccc(Cn2nnnc2CN2CCN(Cc3ccc4c(c3)OCO4)CC2)cc1`, the cytotoxicity was -5.8% (inactive). In the case of `COc1ccc(C(=O)Oc2c(CN3CCOCC3)cc(Cl)c3cccnc23)cc1OC`, the cytotoxicity was 7.4% (inactive). For `CN(C)CCCN1c2ccccc2Sc2ccccc21`, the cytotoxicity was 13.7% (inactive). In the case of `Cc1ccc(C)c(S(=O)(=O)c2c(N)n(/N=C/c3ccco3)c3nc4ccccc4nc23)c1`, the cytotoxicity was 33.6% (inactive). For `COc1ccc(C2C3=C(N=C4SCC(=O)N42)c2ccccc2CC3)cc1OC` (stereo not drawn), the cytotoxicity was 19.3% (inactive). In the case of `COc1cccc(-c2nc(=S)c3c(n2Cc2ccco2)CCCC3)c1`, the cytotoxicity was -22.8% (inactive). With `CC(=O)Nc1ccc(S(=O)(=O)N(CC(=O)O)Cc2ccccc2)cc1` the cytotoxicity was -8.5% (inactive). For `CCN1C(=O)c2cccc3c(S(=O)(=O)Nc4nc(C)cs4)ccc1c23`, the cytotoxicity was 58.9% (active). For `Cc1cc(C)c2[nH]c(=O)c(CN(Cc3ccco3)C(=O)C3CCCO3)cc2c1` (stereo not drawn), the cytotoxicity was -9.6% (inactive). For `O=c1c2ccccc2c(/C=N/c2ncn[nH]2)c(O)n1Cc1ccccc1`, the cytotoxicity was 5.2% (inactive). With `CCN(CC)c1ccc2c(C)c(-c3ccc(N)cc3)c(=O)oc2c1` the cytotoxicity was 11% (inactive). With `c1ccc2c(c1)Cn1nnnc1-2` the cytotoxicity was 1.3% (inactive). For `COc1cccc(C(=O)Nc2ccc(C)cc2)c1`, the cytotoxicity was -1.9% (inactive). With `O=C(CCn1c(=O)oc2ccccc21)N1CCN(c2ccccc2Cl)CC1` the cytotoxicity was 56.7% (active). With `CCOC(=O)c1[nH]c(C)c(C(=O)Nc2cc(OC)ccc2OC)c1C` the cytotoxicity was 43.5% (inactive). With `O=C1NC(c2ccc3c(c2)OCO3)Nc2ccccc21` (stereo not drawn) the cytotoxicity was 10.6% (inactive). For `CCOc1cc(C(=O)Nc2nnc(C)s2)cc(OCC)c1OCC`, the cytotoxicity was -7.4% (inactive). For `O=C(NCc1ccc2c(c1)OCO2)c1ccc(-c2ccc(Cl)cc2)o1`, the cytotoxicity was 53.5% (active). With `OCCNCC(O)Cn1ccc2ccccc21` (stereo not drawn) the cytotoxicity was -15.1% (inactive). With `COc1ccc(OC)c(N/C(=N\c2nc(C)cc(C)n2)NC(=O)c2ccco2)c1` the cytotoxicity was -5.6% (inactive). In the case of `O=C(CSc1nnc(CNC(=O)c2ccccc2F)o1)Nc1ccc2c(c1)OCCO2`, the cytotoxicity was 1.1% (inactive). In the case of `COCC(C)NC(=O)c1cc(-c2ccc(OC)c(OC)c2)on1` (stereo not drawn), the cytotoxicity was -3% (inactive). For `CCCc1cc(N2CCCC(C(=O)Nc3cc(Cl)ccc3OC)C2)n2ncnc2n1` (stereo not drawn), the cytotoxicity was -9.9% (inactive). In the case of `CCn1c(-c2ccco2)nc2ccccc21`, the cytotoxicity was 6.2% (inactive). In the case of `CCCCNC(=O)c1c(N)n(/N=C/c2ccccn2)c2nc3ccccc3nc12`, the cytotoxicity was 50.5% (active). In the case of `CC(C)(C)n1nnnc1C(c1ccc(C#N)cc1)N1CCCC2(CCCCC2)C1` (stereo not drawn), the cytotoxicity was 2.3% (inactive). With `Cc1nn(C(C)(C)C)c(OC(=O)c2ccc3c(c2)OCO3)c1S(=O)(=O)c1ccccc1` the cytotoxicity was 60.9% (active). With `COc1ccc(CNC(=O)C(C#N)c2nc3ccccc3nc2N2CCN(C)CC2)cc1` (stereo not drawn) the cytotoxicity was 72% (active). For `CCCCCCOC(=O)C(C#N)c1nc2ccccc2nc1N1CCN(CC)CC1` (stereo not drawn), the cytotoxicity was 12.4% (inactive). With `COc1ccccc1-c1cc(C(=O)NCc2ccccc2)no1` the cytotoxicity was 17.1% (inactive).
